Screening data: PubChem, National Center for Advancing Translational Sciences (NCATS)
Sampled rows, rich in hits. Any-hit rate of the full collection: about 5.9%.
FBPA coupling cs = inhibits coupling enzyme system, counter-screen for aldolase hits; coupling enzyme system counterscreen, AmpLite Red fluorescence; activity change, negative = inhibition, % at 58.2 µM, hits read low; 290,000 tested, 0.67% active; AID 2472; in the data active = activity change below about -30%
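Counterscreen lacking aldolase: glyceraldehyde-3-phosphate coupling-enzyme reagent preincubated 10 min at RT with compound (at 57.5 uM final), then substrate/coupling system with AmpLite Red added; fluorescence read at 525/598 nm after 20 min RT.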
RORgamma inh = ROR gamma (mouse) transcription inhibition | 310,000 tested, 5.4% active | P51450 | Potency, µM (series often up to 53.6 µM), without a hit: top-dose activity change, negative = inhibition, usual class: inhibitors | Drosophila S2 Gal4-RORgamma UAS-luciferase reporter, 20 h; also: potency is read from the fitted curve at half-maximal effect; nearly all actives have a fitted effect of over 60% in size
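Stably transfected Drosophila Schneider cells are the test system, with ROR gamma fused to Gal4 and luciferase under UAS control; luminescence is read after 20 hr of 700 uM copper sulfate induction at ambient temperature.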
rTrxR1 inhibitor = rat TrxR1 inhibition. O89049. recombinant rTrxR1, NADPH fluorescence consumption, selenite substrate. Potency, µM (titrated, usually from 114 µM), for inactives: at the top dose activity change, negative = inhibition, actives largely listed as inhibitors. 390,000 tested, 1% active. AID 588453; also: potency is read from the fitted curve at half-maximal effect; nearly all actives have a fitted effect of over 65% in size
Target sequence (O89049 whole entry, looked up): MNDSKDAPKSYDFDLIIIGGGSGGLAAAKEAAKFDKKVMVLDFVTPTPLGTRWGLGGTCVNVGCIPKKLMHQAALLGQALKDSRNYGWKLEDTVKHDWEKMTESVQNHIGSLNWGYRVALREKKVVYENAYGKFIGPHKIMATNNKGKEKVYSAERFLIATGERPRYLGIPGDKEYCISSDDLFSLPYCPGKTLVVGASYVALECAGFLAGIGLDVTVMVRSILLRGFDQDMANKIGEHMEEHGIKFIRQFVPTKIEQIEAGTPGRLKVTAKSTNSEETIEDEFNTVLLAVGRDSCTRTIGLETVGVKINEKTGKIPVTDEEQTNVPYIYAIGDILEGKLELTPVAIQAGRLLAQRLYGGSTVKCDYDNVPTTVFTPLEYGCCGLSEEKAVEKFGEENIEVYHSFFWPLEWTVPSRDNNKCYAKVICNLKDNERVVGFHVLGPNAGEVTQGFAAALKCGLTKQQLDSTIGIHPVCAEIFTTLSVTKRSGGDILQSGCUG
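Rat TrxR1 (90 nM in the dispensed reagent) was pre-reduced with 400 uM NADPH for 5 min at room temperature, then incubated with compound for 15 min. After 400 uM selenite was added, NADPH fluorescence (Ex 340/Em 450 nm) was followed for 8 min.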
GALK inh = blocks human galactokinase activity. P51570. 270,000 tested, 0.007% active. Purified GALK, Kinase-Glo residual ATP luminescence. Potency, µM (top dose mostly 57.5 µM), without a hit: at the top dose activity change, negative = inhibition, hits mostly inhibitors. AID 1868; also: potency is read from the fitted curve at half-maximal effect
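Human GALK (5 nM) with 35 uM ATP and 100 uM galactose in 20 mM HEPES pH 8.0, 5 mM MgCl2, 60 mM NaCl, 1 mM DTT, 0.01% BSA. After 1 h at room temperature, leftover ATP was read by Kinase-Glo Plus luminescence.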
VP16 counter = inhibits Gal4-VP16 luciferase reporter, ROR gamma counter-screen | Drosophila S2 Gal4-VP16 UAS-luciferase, luminescence, 20 h | 310,000 tested, 3.5% active | AID 2546 | Potency, µM (doses to about 53.6 µM), without a hit: at the highest dose activity, negative = inhibition, most hits filed as inhibitors;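 also: Gal4-VP16 expression switched on by copper sulfate through the metallothionein promoter; potency is read from the fitted curve at half-maximal effect; nearly all actives have a fitted effect of over 50% in size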
TrxR1 substrate = is turned over as a substrate by rat TrxR1. purified TrxR1 substrate turnover, NADPH consumption readout. Potency, µM (series often up to 114 µM), without a hit: top-dose activity change, negative = substrate turnover. 390,000 tested, 0.01% active. AID 588456; also: potency is read from the fitted curve at half-maximal effect; nearly all actives have a fitted effect of over 50% in size
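Rat TrxR1, dispensed at 90 nM, was prereduced with 400 uM NADPH (final) for 5 min at ~22 deg C, then incubated with compound 15 min before 400 uM selenite. A first-read NADPH fluorescence drop versus no-compound background flagged substrates.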
Starred values were filed as active, the others as inactive; [ ] = another dose, or the depositor's remark. Unless noted, calls follow the shape of the dose curve; as a rule, active = well fitted curve in the direction sought with a large enough effect; inconclusive = small, poorly fitted or top-dose-only effect, or another doubt; inactive = no such curve, though single readings can be large; an effect the other way counts as inactive or inconclusive. % is scaled to controls: 0 for no effect and ±100 for the full control effect.

What do the screens show for `CN(C)CCCN(C(=O)c1ccc(S(=O)(=O)N2CCCC2)cc1)c1nc2c(F)cc(F)cc2s1`?
rTrxR1 inhibitor: 0%[57.1 µM]; TrxR1 substrate: -1%[57.1 µM]

How did S=c1nc(-c2ccccc2)n(Cc2ccco2)c2c1CCCC2 do in these assays?
FBPA coupling cs: 1; RORgamma inh: 18µM*; GALK inh: -1%; VP16 counter: inconclusive

How did CC1CCCN(S(=O)(=O)c2ccc(NC(=O)CN3C(=O)NC(C)(c4ccccc4)C3=O)cc2)C1 (stereo not given) do in these assays?
rTrxR1 inhibitor: -7%; TrxR1 substrate: -17%

Results for O=C(Oc1ccc2c(=O)c(Cl)coc2c1)c1cccnc1 ?
FBPA coupling cs: 1; RORgamma inh: -14%; rTrxR1 inhibitor: 13µM*; GALK inh: 0%; VP16 counter: -7%; TrxR1 substrate: 7%[57.1 µM]

What do the screens show for `CC[C@H](C)C(=O)O[C@H]1C[C@@H](C)C=C2C=C[C@H](C)[C@H](CC[C@@H]3C[C@@H](O)CC(=O)O3)[C@H]21`?
FBPA coupling cs: -47*; RORgamma inh: inconclusive; rTrxR1 inhibitor: 22%; GALK inh: -5%; VP16 counter: -17%; TrxR1 substrate: 3%

Results for O=C(NC1CCN(C(=S)NCCc2ccccc2)CC1)C1CC1 ?
FBPA coupling cs: -6; RORgamma inh: 10µM*; rTrxR1 inhibitor: 7%; GALK inh: 0%; VP16 counter: inconclusive; TrxR1 substrate: 3%

What do the screens show for `COc1ccccc1NC(=O)c1sc2ncn(Cc3ccccc3Cl)c(=O)c2c1C`?
rTrxR1 inhibitor: 21%[57.1 µM]; TrxR1 substrate: 7%[57.1 µM]

How did COc1ccc2c(CNCc3ccc(C)o3)c(C(=O)O)n(Cc3ccccc3C)c2c1 do in these assays?
rTrxR1 inhibitor: 5%; TrxR1 substrate: 1%

Results for C=CCn1c(-c2ccncc2)n[nH]c1=S ?
FBPA coupling cs: 5; RORgamma inh: 10µM*; rTrxR1 inhibitor: inconclusive; GALK inh: 4%; VP16 counter: -18%; TrxR1 substrate: -5%[57.1 µM]

How did CCCCCCCC/C=C\C/C=C\C/C=C\CCCC(=O)O do in these assays?
FBPA coupling cs: 5; RORgamma inh: 3%; VP16 counter: -3%

What do the screens show for `CN1CC(=O)NC1=NC(=O)c1cc(F)c(F)cc1Cl`?
FBPA coupling cs: -2; RORgamma inh: 10µM*; rTrxR1 inhibitor: -6%; GALK inh: -2%; VP16 counter: inconclusive; TrxR1 substrate: -5%

Results for Cc1ccc2nc(/N=C(\N)NC(=O)NC3CCCCC3)nc(C)c2c1 ?
FBPA coupling cs: 0; RORgamma inh: -67%; rTrxR1 inhibitor: -17%; GALK inh: -2%; VP16 counter: 7.1µM*; TrxR1 substrate: 5%

How did COc1ccc(-c2nc(CS(=O)(=O)CC(=O)NCc3cccc(F)c3)c(C)o2)cc1 do in these assays?
FBPA coupling cs: 1; RORgamma inh: -19%; rTrxR1 inhibitor: 16%[57.1 µM]; VP16 counter: 3%; TrxR1 substrate: 4%[57.1 µM]

Results for CCOC(=O)c1ccc(NC(=S)NCCc2ccc(F)cc2)cc1 ?
FBPA coupling cs: -1; RORgamma inh: 10µM*; rTrxR1 inhibitor: -3%[57.1 µM]; GALK inh: 0%; VP16 counter: inconclusive; TrxR1 substrate: -3%[57.1 µM]

What do the screens show for `Cc1cccc(OCCCCCn2ccnc2)c1C`?
FBPA coupling cs: 6; RORgamma inh: inconclusive; rTrxR1 inhibitor: -1%; GALK inh: 0%; VP16 counter: inconclusive; TrxR1 substrate: 7%[57.1 µM]

What do the screens show for `O=C(O)c1cccc(NC(=S)N/N=C/c2ccccn2)c1`?
FBPA coupling cs: -9; RORgamma inh: 4.5µM*; rTrxR1 inhibitor: 3%; GALK inh: 1%; VP16 counter: inconclusive; TrxR1 substrate: -11%

Results for CCOc1ccc2nc(SC3CC(=O)N(c4ccccc4)C3=O)sc2c1 (stereo not given) ?
FBPA coupling cs: 8; RORgamma inh: 10µM*; rTrxR1 inhibitor: inconclusive; GALK inh: 2%; VP16 counter: 13µM*; TrxR1 substrate: -11%

Results for C=COCCNC(=S)Nc1cccc(Cl)c1 ?
FBPA coupling cs: -4; RORgamma inh: 6.3µM*; rTrxR1 inhibitor: -13%; GALK inh: -1%; VP16 counter: inconclusive; TrxR1 substrate: 6%

What do the screens show for `CCOc1ccc(Sc2cc(C(=O)NCCCOC)c3ccccc3n2)cc1`?
rTrxR1 inhibitor: 17%[57.1 µM]; TrxR1 substrate: -1%[57.1 µM]

How did COc1ccc(C(=O)NC(=S)N2CC(C)OC(C)C2)cc1OC (stereo not given) do in these assays?
FBPA coupling cs: 0; RORgamma inh: 7.9µM*; rTrxR1 inhibitor: inconclusive; GALK inh: -1%; VP16 counter: inconclusive; TrxR1 substrate: -11%

How did COc1ccc(NC(=S)Nc2ccc3nccnc3c2)cc1 do in these assays?
FBPA coupling cs: -38*; RORgamma inh: inconclusive; rTrxR1 inhibitor: 16µM*; GALK inh: 1%; VP16 counter: inconclusive; TrxR1 substrate: -15%

Results for CN(C)Cc1c(O)ccc2c1O/C(=C\C=C\c1ccccc1)C2=O ?
FBPA coupling cs: 2; RORgamma inh: 13%; rTrxR1 inhibitor: 79µM*; GALK inh: -1%; VP16 counter: -14%; TrxR1 substrate: -23%

Results for Oc1cccc2c(NC(=S)Nc3ccc(OC(F)F)cc3)cccc12 ?
FBPA coupling cs: -48*; RORgamma inh: inconclusive; rTrxR1 inhibitor: 22%; GALK inh: 2%; VP16 counter: 11µM*; TrxR1 substrate: 20%

How did O=C(NC(=S)Nc1cc(Cl)ccc1N1CCOCC1)c1ccccc1[N+](=O)[O-] do in these assays?
FBPA coupling cs: 2; RORgamma inh: 3.5µM*; rTrxR1 inhibitor: 4%; GALK inh: 3%; VP16 counter: 3.5µM*; TrxR1 substrate: -13%

What do the screens show for `CC1CCN(S(=O)(=O)c2nnc(NC(=O)c3cccc(F)c3)s2)CC1`?
rTrxR1 inhibitor: 18%; TrxR1 substrate: -2%

What do the screens show for `COc1ccc(NC(=S)NC2CCCCC2)cn1`?
FBPA coupling cs: -1; RORgamma inh: 13µM*; rTrxR1 inhibitor: 6%[57.1 µM]; GALK inh: -2%; VP16 counter: inconclusive; TrxR1 substrate: 4%[57.1 µM]
